PubChem BioAssay AID1159580 (chemical genetic matrix, 2015)
The whole screen tested about 5,500 compounds, of which about 2,000 (36%) were called active. Inconclusive results (about 18%) are left out. Cut-off read from the data, not from the text of the source: active = normalized growth mostly below about 0.91 (no sharp cut-off); inconclusive = no clear call, values can overlap the other calls; inactive = mostly above about 0.92. The list shows a part of the results.

Experiment: chemical genetic growth profiling, strain panel (AID 1159580);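 note: tested at 20 µM; growth read once vehicle control cultures reached saturation at 30 °C; 1 = growth at the plate median or of vehicle wells; lower values mean less growth of the strain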
Conditions: growth OD

Measured: normalized growth

CC1(C)O[C@@H]2CC3C4C[C@H](F)C5=CC(=O)C=CC5(C)C4C(O)CC3(C)[C@]2(C(=O)CO)O1 (some centres undefined)
inactive: S. cerevisiae deletion strains, locus YKL009W, strain mrt4, stronger effect = lower value 0.996 | S. cerevisiae deletion strains, locus YKL068W, stronger effect = lower value 0.992 | S. cerevisiae deletion strains, locus YKL085W, strain MDH1 (second series), stronger effect = lower value 1.01 | S. cerevisiae deletion strains, locus YKL085W, strain MDH1, stronger effect = lower value 1.01 | S. cerevisiae deletion strains, locus YKL160W, strain elf1, stronger effect = lower value 0.967 | S. cerevisiae deletion strains, locus YKL190W, strain CNB1, stronger effect = lower value 1.01 | S. cerevisiae deletion strains, locus YKR001C, strain vps1, stronger effect = lower value 1.01 | S. cerevisiae deletion strains, locus YKR026C, strain gcn3, stronger effect = lower value 0.988 | S. cerevisiae deletion strains, locus YKR091W, strain srl3, stronger effect = lower value 0.985 | S. cerevisiae deletion strains, locus YLL001W, strain dnm1, stronger effect = lower value 0.978 | S. cerevisiae deletion strains, locus YLL026W, stronger effect = lower value 1.02 | S. cerevisiae deletion strains, locus YLL041C, strain sdh2, stronger effect = lower value 0.981 | S. cerevisiae deletion strains, locus YLR027C, strain aat2, stronger effect = lower value 0.992 | S. cerevisiae deletion strains, locus YLR039C, strain RIC1, stronger effect = lower value 0.995 | S. cerevisiae deletion strains, locus YLR058C, strain SHM2, stronger effect = lower value 1.02 | S. cerevisiae deletion strains, locus YLR102C, strain apc9, stronger effect = lower value 0.981 | S. cerevisiae deletion strains, locus YLR113W, strain HOG1, stronger effect = lower value 1.04 | S. cerevisiae deletion strains, locus YLR221C, strain rsa3, stronger effect = lower value 1.02 | S. cerevisiae deletion strains, locus YLR258W, strain gsy2, stronger effect = lower value 0.984 | S. cerevisiae deletion strains, locus YLR262C, strain YPT6 (second series), stronger effect = lower value 0.969 | S. cerevisiae deletion strains, locus YLR262C, strain YPT6, stronger effect = lower value 1 | S. cerevisiae deletion strains, locus YLR268W, strain sec22, stronger effect = lower value 1.01 | S. cerevisiae deletion strains, locus YLR320W, strain mms22, stronger effect = lower value 0.981 | S. cerevisiae deletion strains, locus YLR330W, strain CHS5, stronger effect = lower value 1.02 | S. cerevisiae deletion strains, locus YLR342W, strain FKS1 (second series), stronger effect = lower value 1 | S. cerevisiae deletion strains, locus YLR342W, strain FKS1, stronger effect = lower value 0.978 | S. cerevisiae deletion strains, locus YLR357W, strain rsc2, stronger effect = lower value 0.933 | S. cerevisiae deletion strains, locus YLR370C, strain arc18, stronger effect = lower value 0.981 | S. cerevisiae deletion strains, locus YLR371W, strain rom2, stronger effect = lower value 0.988 | S. cerevisiae deletion strains, locus YLR384C, strain iki3, stronger effect = lower value 0.992 | S. cerevisiae deletion strains, locus YLR418C, strain cdc73, stronger effect = lower value 0.977 | S. cerevisiae deletion strains, locus YML016C, strain PPZ1, stronger effect = lower value 1.02 | S. cerevisiae deletion strains, locus YML032C, strain rad52, stronger effect = lower value 0.979 | S. cerevisiae deletion strains, locus YML120C, strain ndi1, stronger effect = lower value 1 | S. cerevisiae deletion strains, locus YML124C, strain tub3, stronger effect = lower value 0.992 | S. cerevisiae deletion strains, locus YMR058W, strain fet3, stronger effect = lower value 1.01 | S. cerevisiae deletion strains, locus YMR078C, strain ctf18, stronger effect = lower value 1 | S. cerevisiae deletion strains, locus YMR125W, strain sto1, stronger effect = lower value 0.979 | S. cerevisiae deletion strains, locus YMR129W, stronger effect = lower value 1.01 | S. cerevisiae deletion strains, locus YMR205C, strain PFK2, stronger effect = lower value 0.981 | S. cerevisiae deletion strains, locus YMR223W, strain ubp8, stronger effect = lower value 0.996 | S. cerevisiae deletion strains, locus YMR231W, strain pep5, stronger effect = lower value 0.978 | S. cerevisiae deletion strains, locus YMR263W, strain SAP30, stronger effect = lower value 1.02 | S. cerevisiae deletion strains, locus YMR307W, strain GAS1, stronger effect = lower value 1.07 | S. cerevisiae deletion strains, locus YNL067W, strain RPL9B, stronger effect = lower value 1.03 | S. cerevisiae deletion strains, locus YNL071W, strain lat1, stronger effect = lower value 0.987 | S. cerevisiae deletion strains, locus YNL153C, strain GIM3, stronger effect = lower value 1.03 | S. cerevisiae deletion strains, locus YNL183C, strain NPR1, stronger effect = lower value 0.953 | S. cerevisiae deletion strains, locus YNL209W, strain ssb2, stronger effect = lower value 0.974 | S. cerevisiae deletion strains, locus YNL233W, strain BNI4, stronger effect = lower value 1.02 | S. cerevisiae deletion strains, locus YNL248C, strain rpa49, stronger effect = lower value 0.927 | S. cerevisiae deletion strains, locus YNL250W, strain rad50, stronger effect = lower value 0.993 | S. cerevisiae deletion strains, locus YNL271C, strain bni1, stronger effect = lower value 0.97 | S. cerevisiae deletion strains, locus YNL298W, strain CLA4, stronger effect = lower value 0.988 | S. cerevisiae deletion strains, locus YNL307C, strain MCK1, stronger effect = lower value 0.98 | S. cerevisiae deletion strains, locus YNL322C, strain KRE1 (second series), stronger effect = lower value 0.963 | S. cerevisiae deletion strains, locus YNL322C, strain KRE1, stronger effect = lower value 1.01 | S. cerevisiae deletion strains, locus YNR049C, strain mso1, stronger effect = lower value 0.974 | S. cerevisiae deletion strains, locus YNR052C, strain pop2, stronger effect = lower value 0.993 | S. cerevisiae deletion strains, locus YOL006C, strain TOP1, stronger effect = lower value 1.01 | S. cerevisiae deletion strains, locus YOL012C, strain htz1 0.907 | S. cerevisiae deletion strains, locus YOL147C, strain pex11, stronger effect = lower value 0.992 | S. cerevisiae deletion strains, locus YOR001W, strain rrp6, stronger effect = lower value 1.01 | S. cerevisiae deletion strains, locus YOR061W, strain CKA2, stronger effect = lower value 1.02 | S. cerevisiae deletion strains, locus YOR069W, strain VPS5, stronger effect = lower value 1.01 | S. cerevisiae deletion strains, locus YOR070C, strain gyp1, stronger effect = lower value 0.984 | S. cerevisiae deletion strains, locus YOR080W, strain dia2, stronger effect = lower value 0.977 | S. cerevisiae deletion strains, locus YOR083W, strain WHI5, stronger effect = lower value 0.918 | S. cerevisiae deletion strains, locus YOR106W, strain vam3, stronger effect = lower value 0.976 | S. cerevisiae deletion strains, locus YOR136W, strain idh2, stronger effect = lower value 0.994 | S. cerevisiae deletion strains, locus YOR144C, strain elg1, stronger effect = lower value 0.984 | S. cerevisiae deletion strains, locus YOR184W, strain ser1, stronger effect = lower value 0.982 | S. cerevisiae deletion strains, locus YOR231W, strain MKK1, stronger effect = lower value 1.02 | S. cerevisiae deletion strains, locus YOR265W, strain rbl2, stronger effect = lower value 1.01 | S. cerevisiae deletion strains, locus YOR270C, strain vph1, stronger effect = lower value 0.955 | S. cerevisiae deletion strains, locus YOR290C, strain snf2, stronger effect = lower value 0.964 | S. cerevisiae deletion strains, locus YOR316C, strain cot1, stronger effect = lower value 0.983 | S. cerevisiae deletion strains, locus YPL051W, strain arl3, stronger effect = lower value 0.981 | S. cerevisiae deletion strains, locus YPL055C, strain LGE1, stronger effect = lower value 1.04 | S. cerevisiae deletion strains, locus YPL078C, strain atp4, stronger effect = lower value 0.977 | S. cerevisiae deletion strains, locus YPL106C, strain sse1, stronger effect = lower value 0.95 | S. cerevisiae deletion strains, locus YPL240C, strain hsp82, stronger effect = lower value 0.992 | S. cerevisiae deletion strains, locus YPL256C, strain CLN2, stronger effect = lower value 1.03 | S. cerevisiae deletion strains, locus YPR119W, strain clb2, stronger effect = lower value 0.987 | S. cerevisiae deletion strains, locus YPR141C, strain kar3, stronger effect = lower value 0.996 | S. cerevisiae deletion strains, locus YPR163C, strain tif3, stronger effect = lower value 0.988 | S. cerevisiae deletion strains, locus YPR167C, strain met16, stronger effect = lower value 0.987 | S. cerevisiae deletion strains, strain wtn01, stronger effect = lower value 0.984 | S. cerevisiae strains, strain wild type, stronger effect = lower value 1.02
